# Assay results: PubChem BioAssay (Tox21)
# Results filed as inconclusive are left out. Activity calls are given as the source filed them. Calls follow the shape of the full dose curve.
# Target: Thyrotropin receptor (Homo sapiens) (UniProt P16473)
# Experiment: qHTS assay to identify small molecule antagonists of the thyroid stimulating hormone receptor (TSHR) signaling pathway (AID 1259385); also: nearly all actives have a fitted effect of over 20% in size
# Conditions: TSHR-HEK293 cAMP HTRF, TSH-stimulated antagonist mode; series mostly up to 92.4 µM
# From the text: U.S. Tox21 Program National Center for Advancing Translational Sciences [NCATS] NIH Chemical Genomics Center [NCGC] U.S. Environmental Protection Agency [EPA] National Institutes of Environmental Health Sciences [NIEHS] National Toxicology Program [NTP] U.S. Food and Drug Administration [FDA] Tox21 Assay Overview: TSHR is the receptor for thyrotropin (thyroid stimulating hormone or TSH), a member of the glycoprotein hormone family. TSH is released by the anterior pituitary gland and is the main regulator of thyroid gland growth and development. Upon binding circulating thyrotropin, a G-protein signal cascade activates adenylyl cyclase and […] cAMP concentration is increased. cAMP is a key second messenger involved extensively in cellular signal transduction pathways associated with the majority of G-protein coupled receptors (GPCRs). The activation of these GPCRs by neurotransmitters, lipids, nucleotides, peptides and hormones results in the activation or the inhibition of plasma membrane-bound adenylate cyclase through heterotrimeric G-proteins. A cell-based TSHR assay can be used to screen chemical compounds that modulate TSHR either in agonist or antagonist mode.
# Tox21 Assay Protocol Summary: TSHR-Hek293 cells were dispensed at 800 cells/4uL/well in 1536-well white plates using a Multidrop dispenser. After the assay plates were incubated at a 37C/5% CO2 incubator for 18 hrs, 23 nL of compounds dissolved in DMSO, positive controls or DMSO only was transferred to the assay plate by a pin tool, followed by 1 ul medium containing Ro20-1724. For the antagonist mode screening, 1 uL of TSH was added on the top of the cell/compound mixtures to achieve a final agonist concentration of 1.5 ng/mL. After 30 min of incubation at room temperature, 2.5 ul/well of cAMP-d2 and 2.5 ul/well of anti-cAMP-cryptate were added respectively into the assay plates using a Flying Reagent Dispenser. The plates were incubated at room temperature for 1 hr. The fluorescence intensity in the plates was measured using an Envision plate reader. Each test compound was measured at 15 concentrations and in triplicates.
# Thyrotropin receptor (Homo sapiens), sequence (P16473 whole entry, looked up): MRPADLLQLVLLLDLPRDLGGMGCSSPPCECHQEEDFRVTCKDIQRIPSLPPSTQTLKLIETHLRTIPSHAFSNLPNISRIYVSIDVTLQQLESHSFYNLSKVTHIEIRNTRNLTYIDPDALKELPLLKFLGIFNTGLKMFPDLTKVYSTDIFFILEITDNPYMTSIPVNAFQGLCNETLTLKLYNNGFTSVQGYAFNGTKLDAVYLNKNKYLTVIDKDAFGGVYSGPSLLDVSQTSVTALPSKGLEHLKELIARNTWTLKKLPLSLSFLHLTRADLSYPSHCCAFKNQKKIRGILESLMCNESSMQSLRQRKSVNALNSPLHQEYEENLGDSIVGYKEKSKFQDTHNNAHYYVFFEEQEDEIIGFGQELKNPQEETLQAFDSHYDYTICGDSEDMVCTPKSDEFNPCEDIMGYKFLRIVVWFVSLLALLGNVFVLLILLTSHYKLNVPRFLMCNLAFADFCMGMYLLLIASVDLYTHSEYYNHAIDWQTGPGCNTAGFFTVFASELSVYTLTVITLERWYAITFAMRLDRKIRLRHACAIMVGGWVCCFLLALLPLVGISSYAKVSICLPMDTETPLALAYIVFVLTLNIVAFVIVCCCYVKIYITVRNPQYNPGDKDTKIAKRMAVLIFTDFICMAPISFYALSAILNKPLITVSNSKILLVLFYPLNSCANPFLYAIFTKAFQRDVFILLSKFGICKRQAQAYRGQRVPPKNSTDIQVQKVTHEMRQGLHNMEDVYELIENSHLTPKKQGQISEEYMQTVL
row,SMILES,outcome
1,COC(=O)Nc1nc2ccc(Sc3ccccc3)cc2[nH]1,inactive
2,O=[N+]([O-])c1cccc(Cl)c1,inactive
3,CCCCCCOC(C)=O,inactive
4,Clc1ccc(Cl)c(Cl)c1Cl,inactive
5,CC(C)Cc1ccccc1,inactive
6,C=C(C#N)C(=O)OCC,inactive
7,CC1COc2ccccc2N1C(=O)C(Cl)Cl (stereo not given),inactive
8,O=[N+]([O-])C(CO)(CO)CO,inactive
9,S=c1nc[nH]c2nc[nH]c12,inactive
10,CS(=O)(=O)Nc1ccc([N+](=O)[O-])cc1Oc1ccccc1,inactive
11,Cc1ccc(C(=O)O)o1,inactive
12,Oc1ccc(OCc2ccccc2)cc1,inactive
13,C=C(C)C(=O)OCCCCCC,inactive
14,CC1(C)O[C@@H]2C[C@H]3[C@@H]4C[C@H](F)C5=CC(=O)CC[C@]5(C)[C@H]4[C@@H](O)C[C@]3(C)[C@]2(C(=O)CO)O1,inactive
15,CN(C)c1cccc(O)c1,inactive
16,CN(C)c1ccc(C(=N)c2ccc(N(C)C)cc2)cc1,inactive
17,C=C(C)C(=O)OCCC[Si](OC)(OC)OC,inactive
18,CC(C)(C)C(=O)C1C(=O)c2ccccc2C1=O,inactive
19,Cc1cc(O)cc(C)c1Cl,inactive
20,Oc1ccc2ccccc2c1N=Nc1ccccc1,inactive

row,SMILES,outcome
1,O=S(=O)(O)CCS,inactive
2,O=C(Oc1ccccc1)c1ccc(O)cc1,inactive
3,CCCCC(CC)C(=O)OCCOCCOCCOC(=O)C(CC)CCCC (stereo not given),inactive
4,CC(C)(N=C=O)c1cccc(C(C)(C)N=C=O)c1,inactive
5,C=C1C2CCC(C2)C1(C)C (stereo not given),inactive
6,CCc1ccc(O)cc1,inactive
7,CNC[C@H](O)[C@@H](O)[C@H](O)[C@H](O)CO,inactive
8,CCCCCCC(C)(C)S,inactive
9,C[C@@H]1O[C@@H](OC[C@H]2O[C@@H](Oc3c(-c4ccc(O)c(O)c4)oc4cc(O)cc(O)c4c3=O)[C@H](O)[C@@H](O)[C@@H]2O)[C@H](O)[C@H](O)[C@H]1O,inactive
10,O=C1O[C@H](CO)[C@@H](O)[C@H](O)[C@H]1O,inactive
11,ClC1=C(Cl)C(Cl)(Cl)C(Cl)=C1Cl,inactive
12,OC1CCCC1,inactive
13,CCCCCCCCC,inactive
14,CCCCC(CC)COC(C)=O (stereo not given),inactive
15,Cc1cc(=O)[nH]c(C(C)C)n1,inactive
16,CCCCC(CC)COC(=O)/C=C\C(=O)OCC(CC)CCCC (stereo not given),inactive
17,CCCCCCCCCCCCN,inactive
18,NCCNCCNCCNCCN,inactive
19,c1ccc2ccccc2c1,inactive
20,CC[Si](OC(C)=O)(OC(C)=O)OC(C)=O,inactive
